From PubChem BioAssay (NCATS) come the findings set out here.

Inconclusive results are not listed. Active and inactive are the calls of the source. Calls follow the shape of the dose curve; as a rule, active = well fitted curve in the direction sought with a large enough effect; inconclusive = small, poorly fitted or top-dose-only effect, or another doubt; inactive = no such curve, though single readings can be large; an effect the other way counts as inactive or inconclusive.

Assay [1] in a line: Quantitative High-Throughput drug screen in 47 multiple myeloma cell lines against the NCATS MIPE library collection: H1112_PLB cell viability assay (AID 1918967; also: nearly all actives have a fitted effect of over 30% in size; also: potency is read from the fitted curve at half-maximal effect). The method in brief: (§1)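 Viability readout: CellTiter-Glo luminescence following 5 min room-temperature incubation with reagent. Prior exposure: 48 h, 37C, humidified 5% CO2, 500 cells per well.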
A short description of assay [2]: Quantitative High-Throughput drug screen in 47 multiple myeloma cell lines against the NCATS MIPE library collection: KMS12BM_JCRB cell viability assay (AID 1918971). Also: nearly all actives have a fitted effect of over 35% in size. Also: potency is read from the fitted curve at half-maximal effect. In a few lines: (§2)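 Luminescent ATP measurement with CellTiter-Glo gives viability, scaled between DMSO-only wells (100%) and media-only wells (0%). Cells, 500 per well, faced library compounds for 48 hours at 37C.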

Assay [3] can be described thus: Quantitative High-Throughput drug screen in 47 multiple myeloma cell lines against the NCATS MIPE library collection: KMS12PE_JCRB cell viability assay (AID 1918972). Also: nearly all actives have a fitted effect of over 30% in size. Also: potency is read from the fitted curve at half-maximal effect. The method in brief:
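Myeloma cell lines, 500 cells per well, exposed to MIPE 4.0 library compounds for 48 h at 37C, 5% CO2. Viability from ATP by CellTiter-Glo luminescence; normalised to DMSO (100%) and media-only (0%) wells.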

The nature of assay [4]: Quantitative High-Throughput drug screen in 47 multiple myeloma cell lines against the NCATS MIPE library collection: KMS20_JCRB cell viability assay (AID 1918973). Also: nearly all actives have a fitted effect of over 45% in size. Also: potency is read from the fitted curve at half-maximal effect. The method in brief: as §1
A short description of assay [5]: Quantitative High-Throughput drug screen in 47 multiple myeloma cell lines against the NCATS MIPE library collection: KMS26_JCRB cell viability assay (AID 1918975). Also: nearly all actives have a fitted effect of over 45% in size. Also: potency is read from the fitted curve at half-maximal effect. In a few lines:
as §2

Assay [6] in a line: Quantitative High-Throughput drug screen in 47 multiple myeloma cell lines against the NCATS MIPE library collection: NCIH929_DSMZ cell viability assay (AID 1918978). Also: nearly all actives have a fitted effect of over 35% in size. Also: potency is read from the fitted curve at half-maximal effect. In a few lines:
(§3)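 500 cells/well per myeloma line exposed to pinned MIPE 4.0 compounds for 48 h at 37 °C, 5% CO2. Viability read as ATP by CellTiter-Glo luminescence, normalised to DMSO-only (100%) and media-only (0%) wells.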

A short description of assay [7]: Quantitative High-Throughput drug screen in 47 multiple myeloma cell lines against the NCATS MIPE library collection: OCIMY1_PLB cell viability assay (AID 1918979). Also: nearly all actives have a fitted effect of over 35% in size. The method in brief: as §3
Assay [8] can be described thus: Quantitative High-Throughput drug screen in 47 multiple myeloma cell lines against the NCATS MIPE library collection: MM1S_ATCC cell viability assay (AID 1918980). Also: nearly all actives have a fitted effect of over 45% in size. Also: potency is read from the fitted curve at half-maximal effect. In a few lines:
as §3

Assay [9] is described as follows: Quantitative High-Throughput drug screen in 47 multiple myeloma cell lines against the NCATS MIPE library collection: MM1R_ATCC cell viability assay (AID 1918981). Also: nearly all actives have a fitted effect of over 35% in size. Also: potency is read from the fitted curve at half-maximal effect. In a few lines:
as §3

A short description of assay [10]: Quantitative High-Throughput drug screen in 47 multiple myeloma cell lines against the NCATS MIPE library collection: LP1_DSMZ cell viability assay (AID 1918982). Also: nearly all actives have a fitted effect of over 35% in size. Also: potency is read from the fitted curve at half-maximal effect. In a few lines:
as §3

A short description of assay [11]: Quantitative High-Throughput drug screen in 47 multiple myeloma cell lines against the NCATS MIPE library collection: KMS34_JCRB cell viability assay (AID 1918985). Also: nearly all actives have a fitted effect of over 40% in size. Also: potency is read from the fitted curve at half-maximal effect. In a few lines:
as §3

Assay [12] in a line: Quantitative High-Throughput drug screen in 47 multiple myeloma cell lines against the NCATS MIPE library collection: OCIMY5_PLB cell viability assay (AID 1918988). Also: nearly all actives have a fitted effect of over 65% in size. Also: potency is read from the fitted curve at half-maximal effect. In a few lines: as §3
Assay [13] can be described thus: Quantitative High-Throughput drug screen in 47 multiple myeloma cell lines against the NCATS MIPE library collection: MMM1_PLB cell viability assay (AID 1918976). Also: nearly all actives have a fitted effect of over 35% in size. Also: potency is read from the fitted curve at half-maximal effect. The method in brief:
as §3

Assay [14] can be described thus: Quantitative High-Throughput drug screen in 47 multiple myeloma cell lines against the NCATS MIPE library collection: L363_DSMZ cell viability assay (AID 1918984). Also: nearly all actives have a fitted effect of over 40% in size. Also: potency is read from the fitted curve at half-maximal effect. In a few lines:
as §3

Assay [15] can be described thus: Quantitative High-Throughput drug screen in 47 multiple myeloma cell lines against the NCATS MIPE library collection: KMS28PE_JCRB cell viability assay (AID 1918983). Also: nearly all actives have a fitted effect of over 35% in size. Also: potency is read from the fitted curve at half-maximal effect. The method in brief: as §3
Assay [16] is described as follows: Quantitative High-Throughput drug screen in 47 multiple myeloma cell lines against the NCATS MIPE library collection: KMS27_JCRB cell viability assay (AID 1918970). Also: nearly all actives have a fitted effect of over 30% in size. Also: potency is read from the fitted curve at half-maximal effect. In a few lines: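 Myeloma cells (500 per well) were exposed to MIPE 4.0 compounds for 48 h at 37 °C, 5% CO2; viability was read as ATP luminescence with CellTiter-Glo, normalized to DMSO-only (100%) and media-only (0%) wells.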

The nature of assay [17]: Quantitative High-Throughput drug screen in 47 multiple myeloma cell lines against the NCATS MIPE library collection: OCIMY7_PLB cell viability assay (AID 1918987). Also: potency is read from the fitted curve at half-maximal effect; nearly all actives have a fitted effect of over 65% in size. The method in brief: as §3
A short description of assay [18]: Quantitative High-Throughput drug screen in 47 multiple myeloma cell lines against the NCATS MIPE library collection: Karpas25_ECACC cell viability assay (AID 1918968). The method in brief:
as §1

Assay [19] is described as follows: Quantitative High-Throughput drug screen in 47 multiple myeloma cell lines against the NCATS MIPE library collection: KMS21BM_JCRB cell viability assay (AID 1918974). Also: potency is read from the fitted curve at half-maximal effect. The conditions noted are these: ATP luminescence, 48 h; viability: at 45.8 µM (top of the series). The method in brief: as §1

Turning to `C[C@]12C=CC(=O)C=C1CC[C@@H]1[C@@H]2C(=O)C[C@@]2(C)[C@H]1CC[C@]2(O)C(=O)CO`, the Potency result in assay [1], in assay [2], in assay [3], in assay [5], in assay [6] and in [7] was “inactive” throughout. The Potency entry in assay [8], in assay [9], in assay [10], in assay [11] and in assay [12] was “inactive” in each case. Besides, the Potency in assay [4] is 0.129 µM (active).
For the compound `C#CCN[C@@H]1CCc2ccccc21`, the Potency result in assay [1], in assay [3], in [4], in assay [5], in [6] and in assay [7] was “inactive” in each case. Besides, the Potency entry in [8], in [9], in assay [10], in assay [14] and in assay [11] was “inactive” in each case. Besides, the Potency is 11.8 µM (active) in [2] and 23.5 µM (active) in assay [13].
On to `O=C(O)c1cn(C2CC2)c2cc(N3CCNCC3)c(F)cc2c1=O`, for which the Potency result in [1], in assay [3], in [4], in assay [6], in assay [7] and in assay [9] was “inactive” in each case. For the same compound, the Potency result in assay [15] and in [11] was “inactive” throughout.
Regarding `CC[C@H](C)C(=O)O[C@H]1C[C@@H](C)C=C2C=C[C@H](C)[C@H](CC[C@@H]3C[C@@H](O)CC(=O)O3)[C@H]21`, the Potency entry in assay [16], in assay [3], in assay [7] and in assay [14] was “inactive” in each case. For the same compound, the Potency in [13] was 14.8 µM (active); in [8] it was 16.6 µM (active); in assay [9], 16.6 µM (active); in assay [10], 20.9 µM (active); in assay [17], 4.69 µM (active); in assay [12], 16.6 µM (active).
Consider `CCC(=O)O[C@]1(C(=O)SCF)[C@H](C)C[C@H]2[C@@H]3C[C@H](F)C4=CC(=O)C=C[C@]4(C)[C@@]3(F)[C@@H](O)C[C@@]21C`, for which the Potency in assay [1] is 20.9 µM (active); in [17], 5.26 µM (active); in [12] it was 23.5 µM (active). Also, the Potency result in assay [2], in assay [3], in [5], in assay [9], in [10] and in assay [15] was “inactive” each time. In assay [11], the Potency result was “inactive”.
`N=C(N)c1ccc(OCCCCCOc2ccc(C(=N)N)cc2)cc1`: the Potency is 2.96 µM (active) in [18]; 5.9 µM (active) in assay [2]; 5.9 µM (active) in assay [3]; 10.5 µM (active) in [4]; 14.8 µM (active) in assay [13]; 16.6 µM (active) in assay [8]. Also, the Potency in [9] is 18.7 µM (active); in assay [15], 14.8 µM (active); in assay [11] it was 20.9 µM (active); in assay [17], 2.35 µM (active); in assay [12], 14.8 µM (active). Also, the Potency entry in assay [16] and in assay [14] was “inactive” throughout.
Take `O=C(O)c1ccc(-n2nc(-c3ccccc3O)nc2-c2ccccc2O)cc1`: the Potency in assay [18] is 16.6 µM (active); in [16] it was 18.7 µM (active); in [2] it was 20.9 µM (active); in assay [19], 20.9 µM (active).
`COc1cc2c(Nc3ccc(Br)cc3F)ncnc2cc1OCC1CCN(C)CC1`: the Potency in assay [18] was 8.33 µM (active); in assay [2] it was 18.7 µM (active); in assay [4] it was 9.35 µM (active); in assay [6], 8.33 µM (active); in assay [8] it was 23.5 µM (active); in assay [9], 23.5 µM (active). Besides, the Potency in assay [15] is 16.6 µM (active); in [12] it was 18.7 µM (active). For the same compound, the Potency entry in assay [19] is “inactive”.
For the compound `O[C@@H](CNC[C@H](O)[C@H]1CCc2cc(F)ccc2O1)[C@@H]1CCc2cc(F)ccc2O1`, the Potency in assay [1] is 29.6 µM (active); in assay [2], 23.5 µM (active); in [3], 14.8 µM (active); in assay [19], 23.5 µM (active); in assay [5] it was 26.4 µM (active); in assay [13], 23.5 µM (active). The Potency in assay [6] was 23.5 µM (active); in assay [8], 20.9 µM (active); in [9], 26.4 µM (active); in assay [14], 16.6 µM (active); in [12] it was 20.9 µM (active).
For `NCCCC(O)(P(=O)(O)O)P(=O)(O)O`, the results for the Potency in assay [18] and in assay [8] were 16.6 µM (active) and 11.8 µM (active), respectively. Further, the Potency entry in assay [16], in assay [3], in assay [4], in assay [5], in [13] and in assay [6] was “inactive” each time. Further, the Potency entry in assay [7], in [9], in [10] and in [15] was “inactive” in each case.
As for `COc1cnc(NS(=O)(=O)c2ccc(N)cc2)nc1`, the Potency result in assay [1], in assay [5], in [7], in assay [9], in assay [15] and in assay [11] was “inactive” in each case. For the same compound, in assay [12], the Potency result was “inactive”. Further, the Potency is 14.8 µM (active) in assay [3] and 29.6 µM (active) in assay [8].
